Hits are enriched below; roughly 1.5% of the tested compounds scored in any of these assays.
RECQ1 helicase: inhibitors of human RECQ1 DNA helicase; Potency, µM (titrated, usually from 57.3 µM), without a hit: at the top dose activity, negative = inhibition, hits mostly inhibitors; AID 2549; RECQ1 DNA unwinding, red fluorescence kinetic read; 0.54% of 240,000 active;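 further: potency means the concentration at half of the fitted maximal effect; plate controls were vehicle for no effect and no enzyme for full effect; nearly all actives have a fitted effect of over 30% in size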
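RECQ1T1 50 nM; forked duplex (20 bp + 30-nt ss tails) 200 nM, ATP 2 mM final; pH 8.0, 2 mM MgCl2, 2.5 ug/ml poly(dI-dC); 15 min compound preincubation; discontinuous kinetic read over 2 h at RT.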
FEN1 inh: human FEN1 inhibition | Recombinant FEN1 flap cleavage, fluorescence, 15 min | Potency, µM (doses to about 114 µM), inactives show at the top dose activity change, negative = inhibition, actives largely listed as inhibitors | 0.35% of 390,000 active | AID 588795; further: potency means the concentration at half of the fitted maximal effect; nearly all actives have a fitted effect of over 65% in size
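Reaction started by adding substrate (50 nM final) to 10 nM enzyme after 15 min room-temperature compound preincubation. Reads at 0 and 15 min, with data normalized and fitted to a four-parameter Hill equation.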
PI5P4K alpha inh: inhibitors of human PI5P4K alpha; 1.2% of 330,000 active; max response, %; P48426; PI5P4Kalpha enzyme, ADP-Glo luminescence, 60 min; hits give low values; active means max response of -50% or lower; inconclusive means between -30% and -50%; inactive means -30% or higher; further: value at the top dose of about 77 µM
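Quantitative HTS of the MLSMR library against PI5P4Kalpha with substrate. ATP added last at 5 microM final; room temperature, 60 minutes. Remaining ATP depleted, ADP converted and read as luminescence.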
BLM inh: inhibitors of human Bloom syndrome helicase BLM; P54132; recombinant BLM DNA unwinding, fluorescence dequenching; Potency, µM (highest dose often 56.1 µM), for inactives: top-dose activity change, negative = inhibition, usual class: inhibitors; 0.2% of 350,000 active; AID 2528;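 further: potency means the concentration at half of the fitted maximal effect; plate controls were vehicle for no effect and no enzyme for full effect; nearly all actives have a fitted effect of over 35% in size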
APE1 inh: blocks human APE1 abasic DNA cleavage | Potency, µM (doses to about 65.8 µM), inactives show at the top dose activity change, negative = inhibition, most hits filed as inhibitors | 0.35% of 350,000 active | P27695 | recombinant APE1, TAMRA/BHQ-2 abasic DNA cleavage fluorescence;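 further: potency means the concentration at half of the fitted maximal effect; plate controls were vehicle for no effect and reference inhibitor for full effect; nearly all actives have a fitted effect of over 55% in size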
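Measures dequenching upon AP-site incision of a 5'-TAMRA/3'-BHQ-2 THF-containing duplex, 50 nM; human APE1 0.75 nM after 15 min room-temperature exposure to compound; kinetic three-point read at one-minute spacing.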
WRN helicase inh: WRN helicase (human) inhibition. Q14191. WRN helicase unwinding, fluorescent forked duplex, kinetic. Potency, µM (doses to about 114 µM), for inactives: at the highest dose activity change, negative = inhibition, actives largely listed as inhibitors. 0.46% of 360,000 active. AID 651768; further: potency means the concentration at half of the fitted maximal effect; nearly all actives have a fitted effect of over 55% in size
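Screening of the MLSMR collection measured strand separation of a quenched forked DNA duplex (100 nM) by 20 nM WRN with 2 mM ATP, all final. Compounds were preincubated with enzyme 15 min at room temperature.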
* = called active by the depositor; i = inactive; ? = inconclusive; / = no result shown; [ ] = another dose, or the depositor's remark. Unless noted, the call rests on the fitted dose curve; in most records, active means well fitted curve in the direction sought with a large enough effect; inconclusive means small, poorly fitted or top-dose-only effect, or another doubt; inactive means no such curve, though single readings can be large; an effect the other way counts as inactive or inconclusive. Unless noted, on the % scale 0 is the no-effect control and ±100 the full control effect.

SMILES	RECQ1 helicase	FEN1 inh	PI5P4K alpha inh	BLM inh	APE1 inh	WRN helicase inh
CC[C@H](C)[C@H](NC(=O)[C@H](Cc1ccc(O)cc1)NC(=O)[C@@H](NC(=O)[C@@H](N)CCCN=C(N)N)C(C)C)C(=O)N[C@@H](Cc1cnc[nH]1)C(=O)N1CCC[C@H]1C(=O)N[C@@H](Cc1ccccc1)C(=O)O	15%	/	/	0%	13%	/
CCCCCNC(=O)C(c1ccccc1F)n1c(=O)c(-c2ccco2)nc2ccccc21 (configuration not stated)	/	/	-64*	/	/	-13%
COc1cc2nc(-c3ccccc3C)oc(=O)c2cc1OC	/	8%	6	-5%	37%	-34%
O=C(Nc1ccc2oc(=O)ccc2c1)c1ccc(-c2ccc(Cl)cc2)o1	2%	-1%	2	2%	27%	-33%[57.1 µM]
COc1cc(OC)c(OC)cc1CNc1sc2c(c1C(=O)Nc1ccccc1OC)CCC2	/	0%	/	-8%	/	/
Cc1ccc(NC(=O)c2cccc(NC(=O)/C=C/c3ccco3)c2)cc1C	-1%	-6%	-64*	-2%	-8%	-8%[11.6 µM]
C#CCOCCOCCOCCNc1nc(N2CCN(C(=O)CCCCCCCCCCNC(=O)[C@H](CCCCN)n3cc(CCO)nn3)CC2)nc(N2CCN(C(=O)CCCCCCCCCCNC(=O)[C@H](CCCCN)n3cc(C[C@@H](C)CC)nn3)CC2)n1	/	28µM*	-62*	/	?	50µM*
CCOC(=O)C(=C1Nc2ccccc2N1)n1c(-c2ccco2)nc2ccccc21	/	/	-66*	/	/	-30%
O=C(Nc1ccc(Br)cc1)N1CCC(CN2CCCC2)CC1	/	3%	/	2%	/	/
COc1cc(-c2cnc3c(NC=O)cc(-c4ccc(N5CCN(C)CC5)cc4)cn23)cc(OC)c1OC	/	/	-6	/	/	50µM*
Cc1c2cnn(CC(=O)NCC(C)c3ccccc3)c(=O)c2c(C)n1Cc1cccc(Cl)c1 (configuration not stated)	/	20%	/	-1%	/	/
Cc1ccc(NC(=O)c2cc(N3C(=O)C=CC3=O)ccc2N2CCOCC2)cc1	5%	-1%	-63*	-8%	1%	35µM*
COc1ccc2c(Sc3ccccc3)c(C(=O)NCCN(C)C)[nH]c2c1	/	-8%	/	-7%	/	/
OCC1OC(O)C(O)C(O)C1O (configuration not stated)	-1%	/	/	-12%	/	/
COc1ccc(C(=O)Oc2ccc(/C=N/NC(=O)c3ccccc3OC)cc2[N+](=O)[O-])cc1	2%	5%	-1	0%	1%	7%
CCOc1ccc(NC(=O)CN2C(=O)CC(C)Sc3ccccc32)cc1 (configuration not stated)	/	18%	/	-3%	/	/
O=C(Nc1ccc(Cl)cc1Cl)c1cccc(N2C(=O)C=CC2=O)c1	-11%	-25%	-51*	-4%	-4%	0%
CC[Si](CC)(CC)O[C@H]([C@@H](C)COCOC)[C@@H](C)COCc1ccc(OC)cc1	i	15%	/	3%	0%	/
C#CCOCCOCCOCCNc1nc(N2CCN(C(=O)CCCCCCCCCCNC(=O)[C@@H](CCC(=O)O)n3cc(CCCCCN)nn3)CC2)nc(N2CCN(C(=O)CCCCCCCCCCNC(=O)[C@H](CCCCN)n3cc(C[C@@H](C)CC)nn3)CC2)n1	/	?	-53*	/	22%	-8%
CC(C)OC(=O)c1c2c(n3ccccc13)C(=O)c1ccccc1C2=O	11%	?	0	-18%	13%	89µM*
COc1ccc(CNCCS(=O)(=O)NN2CCOCC2)cc1	/	-11%	-63*	/	-13%	8%
N#Cc1c(N)oc(-c2ccco2)c1-c1ccco1	i	-17%	?	-5%	?	-35%
CCCCCCCCCC[n+]1ccc(/C=C/c2c[nH]c3ccccc23)cc1	/	89µM*	/	/	/	/
Cc1nn(C)c2c1c(-c1ccccc1)cc(=O)n2Cc1ccccc1Cl	/	-20%	/	-6%	/	/
CSc1nc2ccc(NC(=O)NC(=O)c3c(F)cccc3F)cc2s1	-4%	7%	-1	1%	2%	-29%
SMILES	RECQ1 helicase	FEN1 inh	PI5P4K alpha inh	BLM inh	APE1 inh	WRN helicase inh
COc1ccccc1C(=O)Nc1c(C(=O)Nc2cc(Cl)ccc2C)sc2nc(C)cc(C)c12	/	9%	/	0%	/	/
Cc1ccc(C2(COC(=O)C(C)C)CO2)c(OC(=O)C(C)C)c1 (configuration not stated)	i	-1%	4	-5%	?	6%
CC(=O)C1=C(c2ccccc2)NC(=S)NC1c1ccc(O)c(O)c1 (configuration not stated)	?	-3%	7	-16%	13µM*	-4%[11.6 µM]
O=CNc1cc(-c2ccoc2)cn2c(-c3ccc(F)cc3)cnc12	/	/	-60*	/	/	-7%[57.1 µM]
Cc1ccc(NC(=O)COC(=O)c2ccc(Br)o2)cc1S(=O)(=O)N1CCCCC1	/	-6%	-8	/	7%	-5%
Cc1c(NC(=O)Cc2ccc(Cl)cc2)cccc1-c1nc2cccnc2s1	/	-18%	/	-6%	/	/
O=C1OC2(c3cc(I)c(O)c(I)c3Oc3c2cc(I)c(O)c3I)c2c(Cl)c(Cl)c(Cl)c(Cl)c21	10µM*	/	/	13µM*	13µM*	/
CC(C)CNc1nc(N)c([N+](=O)[O-])c(N2CCCCCC2)n1	/	45µM*	2	-8%	4%	-1%[11.6 µM]
CCOC(=O)CCS(=O)(=O)c1nc(-c2ccccc2)cc(C(F)(F)F)n1	-1%	6%	9	-7%	-2%	?
Cc1c(F)cccc1Cn1cnc2c(cnn2C(C)(C)C)c1=O	/	5%	/	/	-8%	/
CCNc1nc(NCC)n2c(SCC(=O)Nc3ccc(C)c(C)c3)nnc2n1	/	-8%	-9	/	?	-9%[11.6 µM]
COc1cc(OC)c([C@@H]2O[C@H](CO)[C@@H](O)[C@H](O)[C@H]2O)c(OC)c1	1%	/	/	-1%	-2%	/
O=C(NC1CCCCC1)C(c1ccccc1F)n1c(=O)c(-c2ccco2)nc2ccccc21 (configuration not stated)	/	/	-69*	/	/	-5%
Cc1ccc(CSc2ccc3nnc(CCNS(=O)(=O)c4ccc(C)cc4)n3n2)cc1	/	-20%	/	1%	/	/
CC1CCN(c2oc(-c3ccc(OCc4ccccc4Cl)cc3)nc2C#N)CC1	/	-11%	/	/	/	/
O=c1cc(S(=O)(=O)Cc2ccccc2)[nH]c(=O)[nH]1	/	2%	-66*	/	/	-4%
